Screens deposited in PubChem by National Center for Advancing Translational Sciences (NCATS).
DRD3 agonist: activates the human D3 dopamine receptor; max activation, %; P35462; 410,000 tested, 0.58% active; AID 652048; D3R DiscoveRx beta-arrestin cells, luminescence, 90 min; in the data active means max activation above about 30%
Target sequence (P35462 whole entry, looked up): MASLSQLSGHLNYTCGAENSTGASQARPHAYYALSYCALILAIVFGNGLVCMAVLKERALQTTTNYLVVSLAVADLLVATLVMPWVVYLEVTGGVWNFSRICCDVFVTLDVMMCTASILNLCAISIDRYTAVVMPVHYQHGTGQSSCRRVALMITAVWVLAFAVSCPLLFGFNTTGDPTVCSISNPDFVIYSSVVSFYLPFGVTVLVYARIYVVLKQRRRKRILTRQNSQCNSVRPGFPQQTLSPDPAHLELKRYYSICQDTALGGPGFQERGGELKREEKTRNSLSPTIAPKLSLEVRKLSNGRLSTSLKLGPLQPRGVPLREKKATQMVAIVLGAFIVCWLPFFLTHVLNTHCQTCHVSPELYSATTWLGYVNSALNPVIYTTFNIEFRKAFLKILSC
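Agonist mode: compounds and dopamine controls were applied to plated cells for 90 min at 37 degrees C after an overnight attachment at 1500 cells/well. Luminescent read-out followed 30 - 60 minutes at room temperature with DiscoveRx detection reagent.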
D3 antag: blocks the human D3 dopamine receptor. D3R cells, DiscoveRx beta-arrestin luminescence, antagonist mode; stronger effect = lower value. max response, negative = inhibition, %. 360,000 tested, 2.5% active. AID 652054; in the data active means max response below about -50%; inconclusive means no clear call, values can overlap the other calls
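Cells plated overnight at 1500 cells/well, then exposed to library compounds with dopamine controls for 90 minutes at 37 degrees C. DiscoveRx reagent added for 30–60 minutes at room temperature; luminescence read, quantitative HTS format.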
a7 integrin act: activators of alpha7 integrin expression for muscular dystrophy; alpha7betagal myoblasts, beta-gal FDG fluorescence, 48 h; Potency, µM (series often up to 38.3 µM), most hits filed as activators; 350,000 tested, 0.064% active; AID 624291; active means well fitted activation curve with a large enough effect; inconclusive means small, poorly fitted or top-dose-only effect; inactive means no such curve, though single readings can be large or run the other way; further: nearly all actives have a fitted effect of over 60% in size
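alpha7betagal+/- myoblasts (passage 13, 250/well) treated 48 h at 37C with compounds at 1:260 dilution of DMSO stock. Lysed, then beta-galactosidase activity read as FDG fluorescence (ex 480/em 540) after 30 min, with pre-read for autofluorescence.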
Large screens that a line does not name were inactive. Compounds with a hit are over-represented: about 2.9% of the library has one in this group of screens.

CCOc1ccccc1/C=N/NC(=O)c1cccc(S(=O)(=O)N2CCOCC2)c1	D3 antag -62.8
Cc1nc2sc(C(=O)NCc3ccc(Cl)cc3)c(NC(=O)c3ccccc3)c2c(C)c1C	none (no result: D3 antag, a7 integrin act)
NC(=O)c1ccc(SCC(=O)NC2CCCCC2)c([N+](=O)[O-])c1	D3 antag -52.3, a7 integrin act inconclusive
Cc1oc(-c2ccccc2Cl)nc1CSc1nc2c(c(=O)[nH]1)CCCC2	DRD3 agonist 30
O=C(c1cccc(F)c1)N1CCN(C2CCCCC2)CC1	none
Cn1c(CCN2CCCCC2)nc2cc(NC(=O)NC3CCCCC3)ccc21	none
O=C1C2C(C(=O)N1/N=C/c1ccc([N+](=O)[O-])o1)C1C=CC2C12CC2 (centres undefined)	none
Clc1ccc(N2CCN(Cc3ccco3)CC2)cc1	D3 antag inconclusive
COc1cc(OC)cc(C(=O)NC2CC3CCC(C2)N3Cc2ccco2)c1 (centres undefined)	D3 antag -90.5
OCCCC1CCCN(Cc2cn[nH]c2-c2ccc(F)cc2F)C1 (centres undefined)	D3 antag inconclusive
COc1ccc(NC(=S)N(CCCN2CCCC2)Cc2cccs2)cc1	D3 antag -64
Cc1noc(C)c1S(=O)(=O)Nc1ccc(C(=O)NCc2ccccc2)cc1	none
CCOc1cc(C(=S)N2CCCC2)ccc1OC	D3 antag inconclusive
CCCOc1ccc(/C=N/NC(=O)CSCc2ccc([N+](=O)[O-])cc2)cc1OCC	none
CCc1ccc(C2C(C(=O)Nc3ccc(Cl)cc3)=C(C)Nc3ncnn32)cc1 (centres undefined)	none (no result: D3 antag, a7 integrin act)
C(=N\N1CCN(Cc2cccc3ccccc23)CC1)/c1cccs1	none
Cc1ccc2c(c1)/C(=N/OS(=O)(=O)c1ccccc1)CCS2	none
Cn1ccc2c(-c3ccccc3F)cc3c(c21)C1CCC3C1 (centres undefined)	D3 antag -54 (no result: a7 integrin act)
COc1ccccc1Nc1nc(N)nc(CN2CCC(Cc3ccccc3)CC2)n1	D3 antag -59
CCOC(=O)c1ccc(NC(=O)Cn2ncc(Cl)c(Cl)c2=O)cc1	D3 antag inconclusive
O=C(CSC1=NCCN1)Nc1ccccc1[N+](=O)[O-]	none
CC(C)c1ccc2c(c1)C(N1CCN(C)CC1)Cc1cccnc1S2 (centres undefined)	D3 antag -104.3
O=C(NCCC1CCCC1)C1CCC(=O)N(CCCN2CCCC2=O)C1 (centres undefined)	none
COc1ccc(S(=O)(=O)Nc2ccc3c(c2)n(C)c(=O)n3C)cc1C	none
CCC(=O)N1CCc2cc(S(=O)(=O)NCCN3CCCCC3CC)ccc21 (centres undefined)	D3 antag -59
O=C(NCCCN1CCOCC1)c1cccc(NC(=O)c2ccccc2)c1	none
CC1(C(=O)NS(=O)(=O)c2ccc(F)cc2F)CCN1C(=O)c1ccco1 (centres undefined)	none (no result: a7 integrin act)
CC(=O)Nc1ccc(Sc2ncccc2C(=O)Nc2ccc(OC(F)(F)F)cc2)cn1	none
CCc1ccc(S(=O)(=O)Nc2ccc(O)c3c(=O)cc(-c4ccccc4Cl)oc23)cc1	none
CC(C)=CC(=O)Nc1ccc2c(c1)OCO2	none
CC(C)(C)OC(=O)C[C@H]1C/C=C\C[C@@H](CC(=O)N(CCO)Cc2ccccc2)C(=O)N2CCC[C@@H]2COC1=O	none
Cc1c(NS(C)(=O)=O)cccc1-c1nc2cccnc2s1	D3 antag -51
Cn1c(=O)c2cc(NC(=O)CCc3cccc(Cl)c3)ccc2n1Cc1cccc(C(F)(F)F)c1	none (no result: a7 integrin act)
COc1ccccc1-c1cc(C(F)(F)F)nc(S(=O)(=O)CCCC(=O)Nc2cc(C)on2)n1	D3 antag -82
COc1cc(/C=c2\sc3n(c2=O)CCCN=3)ccc1O	none
Cc1n[nH]c(=S)n(NC(=O)CC(=O)Nn2c(=S)[nH]nc(C)c2=O)c1=O	D3 antag -86
CCCC(=O)Nc1ccc(-c2nc3cc(C)c(C)cc3o2)c(O)c1	none
O=C(Nc1ccc(OCc2ccccc2)cc1)Nc1ccccc1C(=O)NCCCN1CCOCC1	none
Cc1ccccc1OC1(C)CCN(Cc2ccc3ccccc3c2)C1 (centres undefined)	none (no result: a7 integrin act)
O=C(CSc1nc2scc(-c3ccco3)c2c(=O)n1-c1ccccc1)N1CCOCC1	DRD3 agonist 31
CCc1ccccc1NC(=O)CSc1nc2c(oc3ccccc32)c(=O)n1-c1ccccc1	none (no result: D3 antag, a7 integrin act)
CC1Cc2ccccc2N1C(=O)CSc1nnc2c(n1)[nH]c1ccc(F)cc12 (centres undefined)	D3 antag -68
COc1ccc2cc(C(=O)Nc3ccc(Cl)cc3)sc(=O)c2c1OC	D3 antag -69
C=C1C(=O)[C@]23C[C@H]1CC[C@H]2[C@]1(C)[C@@H](O)CC[C@@](C)(C(=O)O)[C@H]1C[C@@H]3O	none (no result: a7 integrin act)
CCOC(=O)c1c(C)[nH]c(C)c1C(=O)COC(=O)c1sccc1C	none
COc1ccccc1N1CCN(CCCN=C2CC(=O)N(C)C(=O)N2C)CC1	D3 antag -56 (no result: a7 integrin act)
CCSc1nc2ccccc2n1CC(N)=O	none
CCOC(=O)c1oc2ccc(S(=O)(=O)Nc3ccc4c(c3)n(C)c(=O)n4C)cc2c1C	DRD3 agonist 32
Cc1cc(/C=N/NC(=O)Cn2c3ccccc3c(=O)c3ccccc32)c(C)n1-c1ccc(Cl)cc1	none
CN(C)CCOCCOc1ccc(Cl)cc1C(C)(C)C	D3 antag inconclusive
COc1cccc(OCCCCN2CC(C)OC(C)C2)c1 (centres undefined)	D3 antag -87
CCOc1ccc(CCN2C(=S)N([C@@H](Cc3ccc(O)cc3)CN3CCCC3CN3C(=S)NC[C@@H]3Cc3ccc(O)cc3)C[C@@H]2CC(C)C)cc1 (some centres undefined)	D3 antag -68
Cc1cccnc1Nc1nc(-c2ccccn2)cs1	D3 antag -86
CCOc1cc(CN2CCN(c3ccc(C(C)=O)cc3)CC2)ccc1OC	none
Cc1c(Cl)cccc1NC(=O)c1cc(S(=O)(=O)N2CCCCC2)cn1C	none (no result: D3 antag, a7 integrin act)
COc1ccc(C2C(C(=O)NCCN(C)C)c3cc(OC)c(OC)cc3C(=O)N2C)cc1OC (centres undefined)	none
C1CN(c2nc(N3CCOCC3)nc(N3CCOCC3)n2)CCO1	none
O=S(=O)(c1ccc(F)cc1)N1CCC(N2CCCCCC2)CC1	D3 antag -50
Cc1ccc(C)c(NC(=S)NC(NC(=O)Cc2ccccc2)C(Cl)(Cl)Cl)c1 (centres undefined)	D3 antag inconclusive
COc1cc(NC(=O)c2ccc([N+](=O)[O-])cc2)ccc1NC(=O)C(C)C	none
S=C(Nc1ccc(Cl)cc1)NC1CCN(Cc2ccccc2)CC1	D3 antag -60
CC[C@@]12C(=O)N(c3ccc(C)cc3)C(=O)N1[C@H](c1cccc(C)c1)[C@@H]1C(=O)N(Cc3ccccc3)C(=O)[C@@H]12	DRD3 agonist 30
CCC(C)(C)C1CCC(=NNC(=S)Nc2ccccc2)CC1 (centres undefined)	D3 antag inconclusive
CC(=O)Nc1c(O)nc(SCc2ccccc2C#N)[nH]c1=O	D3 antag -51
COc1ccc(CC(=O)Nc2nnc3n2CCS3)cc1	none (no result: D3 antag, a7 integrin act)
CCN1CCN(CCCOc2ccc(Cl)cc2Br)CC1	D3 antag inconclusive
Fc1ccc2c(c1)Sc1ccc(Cl)cc1CC2N1CCN(CCC2OCCO2)CC1 (centres undefined)	D3 antag -93
